Drawing on PubChem BioAssay, this text covers growth inhibition, inhibition and outcome for 19 molecules.

Each structure is given as a SMILES string. Unmarked numbers belong to inactive results. For some assays here: Measured potencies and affinities stand elsewhere. Active and inactive are the calls of the source. Unless noted, no rule for the calls is given here.

A short description of assay [1]: antimalarial activity against Dd2 strain (AID 2302;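 active = growth inhibition above 50% at the single 2 µM test dose, taken to imply half-maximal potency below 2 µM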;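 also: 0% = DMSO untreated growth and 100% = chloroquine plus artemisinin killed control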). Particulars: P. falciparum Dd2 in RBCs, LDH growth readout, 72 h; at 2 µM; active compounds read high.
A short description of assay [2]: HepG2 cytotoxicity, primary screen, cytotoxicity control for P. falciparum antimalarial project, cell-based, ATP luminescence (AID 2303;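 active = inhibition above 50%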;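 also: 0% = DMSO wells and 100% = digitonin-killed cells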). The conditions noted are these: HepG2 viability, 24-48 h, at 10 µM, active compounds read high.
Assay [3] concerns the target L-lactate dehydrogenase (Plasmodium falciparum (isolate CDC / Honduras)) (UniProt Q27743). Briefly: PfLDH activity inhibition – cell lysate, 3D7 strain, counter-screen for P. falciparum growth inhibition project (AID 2304).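 Also: 0% = vehicle and 100% = reference inhibitor.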 The conditions noted are these: P. falciparum 3D7 crude extract, LDH APAD/NBT absorbance; at 2 µM; active compounds read high.
Assay [4] in a line: inhibition of 3D7 malaria parasite growth – strain 3D7 (AID 2306).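 Also: 0% = DMSO wells and 100% = chloroquine plus artemisinin control wells.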 Particulars: P. falciparum 3D7 erythrocytic growth, LDH absorbance, 72 h; at 2 µM; active compounds read high.
The target of assay [5] is Calcium-dependent protein kinase 1 (Plasmodium falciparum (isolate 3D7)) (UniProt P62344). Briefly: PfCDPK1 kinase inhibitors, biochemical, TCAMS library (AID 1159585; cut-off not given, nearly all actives have IC50 up to about 0.98 µM;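 also: inhibitors leave more ATP so luminescence rises with inhibition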). The conditions noted are these: recombinant PfCDPK1, Kinase-Glo ATP depletion luminescence. Background: In Kinase-Glo more light means more ATP remaining.
Sequence of Calcium-dependent protein kinase 1 (Plasmodium falciparum (isolate 3D7)) (P62344 whole entry, looked up): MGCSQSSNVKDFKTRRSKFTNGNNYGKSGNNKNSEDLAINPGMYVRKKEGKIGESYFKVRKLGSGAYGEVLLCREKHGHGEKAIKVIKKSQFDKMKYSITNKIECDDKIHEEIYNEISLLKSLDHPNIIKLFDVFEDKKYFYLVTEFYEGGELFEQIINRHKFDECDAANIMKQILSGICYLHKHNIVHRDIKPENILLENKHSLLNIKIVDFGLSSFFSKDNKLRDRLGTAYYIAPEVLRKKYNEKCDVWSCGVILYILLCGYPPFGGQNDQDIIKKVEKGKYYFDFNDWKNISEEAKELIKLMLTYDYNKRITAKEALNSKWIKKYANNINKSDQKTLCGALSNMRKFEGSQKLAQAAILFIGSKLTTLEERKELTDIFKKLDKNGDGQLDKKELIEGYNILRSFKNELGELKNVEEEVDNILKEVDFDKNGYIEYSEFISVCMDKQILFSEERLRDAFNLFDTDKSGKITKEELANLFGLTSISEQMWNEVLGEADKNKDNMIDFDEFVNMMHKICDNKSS
Assay [6] concerns the target Plasmodium falciparum protein kinase 6 (PK6, PF3D7_1337100) (UniProt Q8IDW1). Briefly: PfPK6 kinase inhibitors, biochemical, TCAMS library (AID 1159586). Particulars: recombinant PfPK6, Kinase-Glo ATP depletion luminescence.
Assay [7] addresses Protein kinase 7 (PK7), Plasmodium falciparum 3D7 (PF3D7_0213400) (UniProt Q7YTF7). Briefly: inhibition of Plasmodium PK7 catalytic activity – biochemical, TCAMS antimalarial set, Kinase-Glo luminescence (AID 1159587). The conditions noted are these: recombinant PfPK7, Kinase-Glo ATP depletion luminescence.
For assay [8], the target named is Calcium-dependent protein kinase 4 (Plasmodium falciparum (isolate 3D7)) (UniProt Q8IBS5). Briefly: PfCDPK4 kinase inhibitors, biochemical, TCAMS library (AID 1159588; cut-off not given, nearly all actives have IC50 up to about 0.91 µM). The conditions noted are these: recombinant PfCDPK4, Kinase-Glo ATP depletion luminescence.
Sequence of Calcium-dependent protein kinase 4 (Plasmodium falciparum (isolate 3D7)) (Q8IBS5 whole entry, looked up): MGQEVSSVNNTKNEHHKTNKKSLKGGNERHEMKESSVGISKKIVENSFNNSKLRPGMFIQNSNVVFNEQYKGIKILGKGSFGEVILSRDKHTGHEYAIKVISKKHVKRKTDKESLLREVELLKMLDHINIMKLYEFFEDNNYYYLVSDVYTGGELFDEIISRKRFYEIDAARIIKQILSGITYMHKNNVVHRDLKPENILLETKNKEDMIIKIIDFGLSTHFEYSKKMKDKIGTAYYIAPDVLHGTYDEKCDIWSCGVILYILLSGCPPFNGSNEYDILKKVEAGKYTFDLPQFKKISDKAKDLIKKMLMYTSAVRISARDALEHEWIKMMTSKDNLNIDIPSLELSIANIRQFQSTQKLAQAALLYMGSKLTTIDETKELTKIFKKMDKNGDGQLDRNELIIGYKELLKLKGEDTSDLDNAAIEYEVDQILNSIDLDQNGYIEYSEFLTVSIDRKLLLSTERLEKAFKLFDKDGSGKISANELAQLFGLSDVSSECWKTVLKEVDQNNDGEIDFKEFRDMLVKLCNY

Sequence of Protein kinase 7 (PK7), Plasmodium falciparum 3D7 (PF3D7_0213400) (Q7YTF7 1-343): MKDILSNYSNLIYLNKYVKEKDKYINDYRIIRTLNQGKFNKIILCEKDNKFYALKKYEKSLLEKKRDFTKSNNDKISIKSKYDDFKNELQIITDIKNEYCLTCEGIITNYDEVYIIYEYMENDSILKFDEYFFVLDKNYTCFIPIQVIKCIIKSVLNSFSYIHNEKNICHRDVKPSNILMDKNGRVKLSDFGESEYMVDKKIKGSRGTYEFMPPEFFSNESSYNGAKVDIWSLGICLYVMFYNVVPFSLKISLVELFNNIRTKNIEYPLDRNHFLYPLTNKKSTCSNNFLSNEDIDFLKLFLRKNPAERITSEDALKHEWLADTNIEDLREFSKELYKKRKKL
Sequence of L-lactate dehydrogenase (Plasmodium falciparum (isolate CDC / Honduras)) (Q27743 whole entry, looked up): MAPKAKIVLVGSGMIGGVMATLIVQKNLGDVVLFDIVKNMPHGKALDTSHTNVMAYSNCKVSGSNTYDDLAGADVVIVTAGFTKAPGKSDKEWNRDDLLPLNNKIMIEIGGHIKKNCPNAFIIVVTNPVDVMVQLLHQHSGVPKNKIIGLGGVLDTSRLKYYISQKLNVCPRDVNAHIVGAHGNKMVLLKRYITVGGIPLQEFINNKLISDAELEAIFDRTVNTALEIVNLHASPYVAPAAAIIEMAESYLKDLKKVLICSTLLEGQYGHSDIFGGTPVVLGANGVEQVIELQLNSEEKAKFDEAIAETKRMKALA
Sequence of Plasmodium falciparum protein kinase 6 (PK6, PF3D7_1337100) (Q8IDW1 1-305): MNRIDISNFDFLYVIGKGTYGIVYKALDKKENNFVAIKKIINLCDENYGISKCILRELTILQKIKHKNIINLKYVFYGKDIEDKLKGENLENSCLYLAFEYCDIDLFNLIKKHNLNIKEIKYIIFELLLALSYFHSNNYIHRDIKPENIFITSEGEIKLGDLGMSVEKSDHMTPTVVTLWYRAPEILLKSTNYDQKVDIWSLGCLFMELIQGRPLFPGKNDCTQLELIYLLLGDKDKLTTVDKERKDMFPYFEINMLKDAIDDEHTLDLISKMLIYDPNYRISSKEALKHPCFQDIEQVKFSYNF

The inhibition is the change of the read-out against control, counted positive when it falls. `CC(=O)N[C@H](C(=O)Nc1ccc(-c2cccc(-c3nc4c(C)cccc4[nH]3)c2)cc1)C(C)C`: the figures for the growth inhibition in assay [1] and in assay [4] were 10% and 89% (active), respectively. The inhibition in assay [2] was 9%; in assay [3], 2%. The result in assay [5], in assay [6], in assay [7] and in assay [8] was inactive.

With `Cc1cc(SC(C)(C)C)cc2c(Cl)c(C(N)=O)cnc12`, the growth inhibition in assay [1] and in assay [4] was 98% (active) each time. Besides, the results for the inhibition in assay [2] and in assay [3] were 83% (active) and 0%, respectively. The outcome in assay [5], in assay [6], in assay [7] and in assay [8] was inactive.

Consider `C=CCN1C(=O)c2[nH]nc(-c3cc(C)c(C)cc3O)c2C1c1cccc(Br)c1` (configuration not stated), for which the values for the growth inhibition in assay [1] and in assay [4] were 82% (active) and 90% (active), respectively. For the same molecule, the results for the inhibition in assay [2] and in assay [3] were -14% and -3%, respectively. Moreover, the result in assay [5], in assay [6], in assay [7] and in assay [8] was inactive.

Regarding `CCN(CC)CCCC(C)Nc1ccnc2ccc(OC)cc12` (configuration not stated), the figures for the growth inhibition in assay [1] and in assay [4] were -3% and 102% (active), respectively. In addition, the inhibition is 7% in assay [2] and -2% in assay [3]. The result in assay [5], in assay [6], in assay [7] and in assay [8] was inactive.

Regarding `Cc1ccc(CCOCCCCCNCC(O)c2cc(Cl)c(N)c(Cl)c2)cc1` (configuration not stated), the growth inhibition in assay [1] was 98% (active); in assay [4], 99% (active). In addition, the figures for the inhibition in assay [2] and in assay [3] were 10% and -1%, respectively. The outcome in assay [5], in assay [6], in assay [7] and in assay [8] was inactive.

On to `CCn1c(Sc2ccc(C#N)c([N+](=O)[O-])c2)nnc1-c1ccc(Cl)cc1`, for which the growth inhibition in assay [1] is 93% (active); in assay [4], 97% (active). Further, the inhibition in assay [2] is 0%; in assay [3], 6%. The outcome in assay [5], in assay [6], in assay [7] and in assay [8] was inactive.

`Cc1cnccc1/C=C/c1cccc(OCCN2CCc3ccc(S(C)(=O)=O)cc3CC2)c1`: the growth inhibition in assay [1] was 80% (active); in assay [4], 93% (active). In addition, the inhibition was 9% in assay [2] and -4% in assay [3]. Also, the result in assay [5], in assay [6], in assay [7] and in assay [8] was inactive.

Turning to `CN(C)CCOc1cccc(NC(=O)Nc2ccc(-c3ccccc3)cc2)c1`, the growth inhibition was 16% in assay [1] and 90% (active) in assay [4]. For the same molecule, the inhibition in assay [2] is 11%; in assay [3], -1%. Further, the outcome in assay [5], in assay [6], in assay [7] and in assay [8] was inactive.

Take `O=C(Nc1ccc(OC2CCN(Cc3ccccc3)C2)c(Cl)c1)c1ccc(F)cc1` (configuration not stated): the growth inhibition was 87% (active) in assay [1] and 90% (active) in assay [4]. The inhibition in assay [2] and in assay [3] was 7% each time. Moreover, the outcome in assay [5], in assay [6], in assay [7] and in assay [8] was inactive.

Take `CCOc1cc(C(=O)Nc2ccc3nc(N(CC)CC)cc(C)c3c2)cc(OCC)c1OCC`: the results for the growth inhibition in assay [1] and in assay [4] were 9% and 98% (active), respectively. Besides, the results for the inhibition in assay [2] and in assay [3] were 16% and -2%, respectively. The outcome in assay [5], in assay [6], in assay [7] and in assay [8] was inactive.

Consider `CN(C)CCNC(=O)c1ccc2c(c1)ncn2-c1cc(OCc2ccccc2C(F)(F)F)c(C(N)=O)s1` (tested in a mixture with another compound), for which the growth inhibition was 8% in assay [1] and 90% (active) in assay [4]. The inhibition in assay [2] is -9%; in assay [3], 1%. Further, the result in assay [5], in assay [6], in assay [7] and in assay [8] was inactive.

Consider `COCCNCc1ccc(-c2ccccc2CNC2CCN(Cc3ccccc3)CC2)cc1`, for which the growth inhibition in assay [1] was 28%; in assay [4] it was 97% (active). Also, the inhibition in assay [2] was 17%; in assay [3], -1%. For the same molecule, the result in assay [5], in assay [6], in assay [7] and in assay [8] was inactive.

Regarding `Cc1ccc(CN2CCN(Cc3cccc(NC(=O)c4ccc5ccccc5c4)c3)CC2)cc1C`, the values for the growth inhibition in assay [1] and in assay [4] were 23% and 89% (active), respectively. Also, the inhibition in assay [2] was 62% (active); in assay [3], -4%. Moreover, the outcome in assay [5], in assay [6], in assay [7] and in assay [8] was inactive.

On to `Cc1ccc(NC(=O)C2CCC2)cc1-c1ccc(C(=O)NCC2CC2)cc1`, for which the growth inhibition is 3% in assay [1] and 98% (active) in assay [4]. The inhibition in assay [2] was 13%; in assay [3], 3%. The result in assay [5], in assay [6], in assay [7] and in assay [8] was inactive.

In the case of `Cc1ccccc1CNc1noc(-c2c(F)cccc2Cl)n1`, the growth inhibition in assay [1] is 90% (active); in assay [4] it was 97% (active). The inhibition in assay [2] was 14%; in assay [3] it was -5%. Besides, the outcome in assay [5], in assay [6], in assay [7] and in assay [8] was inactive.

As to `O=C(/C=C/c1ccc(Cl)c(Cl)c1)NCCCCCN1CC[C@H](NC(=O)/C=C/c2ccccc2)C1`, the growth inhibition in assay [1] was 1%; in assay [4], 93% (active). The inhibition is 10% in assay [2] and 1% in assay [3]. Further, the outcome in assay [5], in assay [6], in assay [7] and in assay [8] was inactive.

With `CCN(CC)CCN(Cc1ccc(-c2ccc(C(F)(F)F)cc2)cc1)C(=O)Cn1c(CCc2c(F)cccc2F)nc(=O)c2ccccc21`, the growth inhibition in assay [1] was 61% (active); in assay [4], 102% (active). Further, the inhibition was 36% in assay [2] and -3% in assay [3]. Moreover, the outcome in assay [5], in assay [6], in assay [7] and in assay [8] was inactive.

In the case of `O=[N+]([O-])c1cccc(CNCC2CCN(Cc3ccc(Cl)c(Cl)c3)CC2)c1`, the growth inhibition in assay [1] is 41%; in assay [4] it was 101% (active). The inhibition is 9% in assay [2] and 4% in assay [3]. Also, the result in assay [5], in assay [6], in assay [7] and in assay [8] was inactive.

For `Oc1c(C(Nc2ccccn2)c2ccco2)cc(Cl)c2cccnc12` (configuration not stated), the results for the growth inhibition in assay [1] and in assay [4] were 65% (active) and 87% (active), respectively. In addition, the values for the inhibition in assay [2] and in assay [3] were 41% and 1%, respectively. In addition, the outcome in assay [5], in assay [6], in assay [7] and in assay [8] was inactive.
